Source: PubChem BioAssay

These compounds were tested against PEG-3 (UniProt Q6IN02) (assay: inhibition of PEG-3 promoter-driven reporter – cell-based, HeLa, luciferase, CREF/GAPDH counter-screen panel, dose response (AID 624167)). Details: CREF/GAPDH counter-screens; HeLa PEG-Prom luciferase reporter, overnight, run 1, dose range 1, at 100 µM (top of the series) unless noted.
PEG-3, sequence (Q6IN02 whole entry, looked up): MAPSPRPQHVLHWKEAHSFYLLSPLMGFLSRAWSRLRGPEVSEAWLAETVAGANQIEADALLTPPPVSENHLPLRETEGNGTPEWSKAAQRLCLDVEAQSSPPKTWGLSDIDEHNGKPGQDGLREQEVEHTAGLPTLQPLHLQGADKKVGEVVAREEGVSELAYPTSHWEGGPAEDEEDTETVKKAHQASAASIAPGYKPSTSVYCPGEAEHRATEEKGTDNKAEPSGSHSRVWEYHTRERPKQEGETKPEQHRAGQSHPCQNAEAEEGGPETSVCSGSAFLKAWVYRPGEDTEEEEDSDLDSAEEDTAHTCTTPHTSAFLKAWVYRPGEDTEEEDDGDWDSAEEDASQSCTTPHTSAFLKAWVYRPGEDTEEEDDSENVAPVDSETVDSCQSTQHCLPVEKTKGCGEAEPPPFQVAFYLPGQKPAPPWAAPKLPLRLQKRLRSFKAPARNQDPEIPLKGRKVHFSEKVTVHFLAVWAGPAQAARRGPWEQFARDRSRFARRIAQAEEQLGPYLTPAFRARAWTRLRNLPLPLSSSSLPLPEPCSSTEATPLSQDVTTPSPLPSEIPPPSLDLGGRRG

**Q.** How did the inhibition turn out when COc1ccccc1Nc1nc(-c2sc(NC(=O)c3ccco3)nc2C)cs1 was run?
**A.** The inhibition was 38%.

**Q.** For CCCc1nc2oc3c(NCCCN(C)C)ncnc3c2c2c1CCCC2, which inhibition is on record?
**A.** The inhibition was 102%.

**Q.** With Cc1cc(C2=NNC(=NC3CC3)SC2)c(C)n1-c1ccccc1F as the compound, how does the inhibition read?
**A.** The inhibition was 98%.

**Q.** With CC(NNC(=S)N1CCN(c2ccccn2)CC1)c1nccc2ccccc12 (centres undefined) as the compound, how does the inhibition read?
**A.** Its inhibition is 98.7%.

**Q.** With COc1ccc2sc3cccc(NCCN(C)C)c3c(=O)c2c1 as the compound, how does the inhibition read?
**A.** Its inhibition is 98%.

**Q.** Which inhibition does the source give for COc1cc(C=NO)nc(-c2ccccn2)c1 here?
**A.** The inhibition was 71.9%.

**Q.** How did the inhibition turn out when Cc1ccc(-n2cc(CNCCCn3ccnc3C)c(-c3ccc(F)cc3)n2)cc1 was run?
**A.** The inhibition was 99.8%.

**Q.** Which inhibition does the source give for CCCc1ccc(C(=O)O/N=C(\N)c2ccccn2)cc1 here?
**A.** The inhibition was 99.7%.

**Q.** Which inhibition does the source give for Fc1ccc([C@@H]2CCNC[C@H]2COc2ccc3c(c2)OCO3)cc1 here?
**A.** Its inhibition is 102%.

**Q.** With Cc1ccc(-c2cc(C(=O)Nc3nccs3)c3ccccc3n2)c(C)c1 as the compound, how does the inhibition read?
**A.** Its inhibition is 34%.

**Q.** Which inhibition does the source give for CN1Cc2c(N3CCOCC3)nc3sc(C(=O)c4ccc(Br)cc4)c(N)c3c2CC1(C)C here?
**A.** The inhibition was 99%.

**Q.** COc1ccc(-n2cc(-c3ccccc3)c3c(N4CCOCC4)ncnc32)cc1 was tested. Which inhibition did it give?
**A.** Its inhibition is 94.2%.

**Q.** With CCOC(=O)c1c(SCCN2CCCCC2)n(-c2ccccc2)c(=S)n(-c2ccccc2)c1=O as the compound, how does the inhibition read?
**A.** The inhibition was 97.7%.

**Q.** How did the inhibition turn out when CC(C)CC(N)c1csc(NC(=O)Nc2ccccc2C(C)(C)C)n1 (centres undefined) was run?
**A.** The inhibition was 102%.

**Q.** How did the inhibition turn out when O=c1c2c3c(sc2nc(N2CCNCC2)n1CCc1ccccc1)CCCCC3 was run?
**A.** Its inhibition is 102%.

**Q.** O=C(COc1ccc2c(c1)CCC2)Nc1ccccn1 was tested. Which inhibition did it give?
**A.** The inhibition was 98.8%.

**Q.** For O=C(NNC(=O)c1cccnc1SCc1cccc([N+](=O)[O-])c1)c1ccccn1, which inhibition is on record?
**A.** Its inhibition is 65.1%.

**Q.** With O=C(NC1=C(NC2CCS(=O)(=O)C2)C(=O)c2ccccc2C1=O)c1ccccc1 (centres undefined) as the compound, how does the inhibition read?
**A.** The inhibition was 102%.

**Q.** With Cc1ccc(-c2nnc(N3CCN(c4ccccn4)CC3)c3ccccc23)cc1 as the compound, how does the inhibition read?
**A.** The inhibition was 98%.

**Q.** How did the inhibition turn out when COc1ccccc1N1CCN(C(=O)c2sc3ncnc(N4CCN(c5ccccn5)CC4)c3c2C)CC1 was run?
**A.** Its inhibition is 88.3%.

**Q.** Which inhibition does the source give for O=C(Cn1ncc(Cl)c(Cl)c1=O)N1CCN(Cc2ccccc2)CC1 here?
**A.** Its inhibition is 95.2%.

**Q.** How did the inhibition turn out when Cc1ccc(NC(=O)Nc2ccnc(-c3cccnc3)n2)cc1 was run?
**A.** Its inhibition is 44.3%.

**Q.** With COC(=O)C1=C(C)N(Cc2ccccc2)C(=NCc2cccc(Cl)c2)N[C@H]1c1ccccc1 as the compound, how does the inhibition read?
**A.** The inhibition was 102%.

**Q.** Cc1cc(C)c2sc(N(CCCN(C)C)C(=O)c3ccc(S(=O)(=O)N(C)Cc4ccccc4)cc3)nc2c1 was tested. Which inhibition did it give?
**A.** The inhibition was 98.7%.

**Q.** How did the inhibition turn out when OC1(c2ccc(Cl)c(Cl)c2)C[n+]2ccccc2N1Cc1ccccc1 (centres undefined) was run?
**A.** The inhibition was 95%.

**Q.** With COc1cc(NS(C)(=O)=O)ccc1Nc1c2ccccc2nc2ccccc12 as the compound, how does the inhibition read?
**A.** The inhibition was 102%.

**Q.** For NC(N)=N/N=C/c1ccc(Cl)cc1Cl, which inhibition is on record?
**A.** The inhibition was 97.7%.

**Q.** For NS(=O)(=O)c1ccc(CCNc2nn3c(-c4ccc(F)c(Cl)c4)cnc3s2)cc1, which inhibition is on record?
**A.** The inhibition was 66.9%.

**Q.** Which inhibition does the source give for O=C(NCCc1ccccc1)c1ccc2c(c1)OCO2 here?
**A.** Its inhibition is 86.2%.

**Q.** How did the inhibition turn out when C(=N\Nc1ccc2ccccc2n1)/c1ccc2c(c1)OCCO2 was run?
**A.** The inhibition was 98.4%.

**Q.** How did the inhibition turn out when O=C(c1ccco1)N1CCN(C(c2ccccc2Cl)c2nnnn2Cc2cccs2)CC1 (centres undefined) was run?
**A.** The inhibition was 63%.

**Q.** Which inhibition does the source give for CCCCN(C)C(=O)c1ccc(Nc2nc(C(N)CCc3ccccc3)cs2)nc1 (centres undefined) here?
**A.** Its inhibition is 98.6%.

**Q.** With Cc1cc(C)c(CN2CCN(CCCn3cnc(C(=O)Nc4ccc(C)c(C)c4)n3)CC2)c(C)c1 as the compound, how does the inhibition read?
**A.** Its inhibition is 102%.

**Q.** Which inhibition does the source give for COc1cccc(Nc2nc(C(N)C3CCCCC3)cs2)n1 (centres undefined) here?
**A.** The inhibition was 98.9%.

**Q.** How did the inhibition turn out when COc1ccc(NS(=O)(=O)c2ccc3ccccc3c2)c2ncccc12 was run?
**A.** Its inhibition is 57.9%.

**Q.** For O=C(NCCc1ccccc1)c1ccc2c(c1)OCCCO2, which inhibition is on record?
**A.** Its inhibition is 101%.

**Q.** Which inhibition does the source give for CC1CCN(c2ccc(-c3cccs3)nn2)CC1 here?
**A.** The inhibition was 90.2%.

**Q.** With COc1ccc(C(=O)NNC(=O)c2ccccn2)cc1 as the compound, how does the inhibition read?
**A.** The inhibition was 102%.

**Q.** Which inhibition does the source give for CC(C)CC1C(=O)N(Cc2cn(Cc3ccco3)nn2)CCS(=O)(=O)N1Cc1ccc(-c2ccc(F)cc2)cc1 (centres undefined) here?
**A.** Its inhibition is 39%.
